Our source for the z-score values is PubChem BioAssay.

Values without a mark were called inactive.

The assay is described as follows: FRG1 expression reporter modulators in myotubes – cell-based, C2C12 myotubes, firefly/Renilla luciferase, luminescence, FRG1 inhibition for FSHD, primary screen (AID 1084). The settings on record: FRG1 promoter luciferase, higher = more signal, called active from +8 up or from −8 down.
On to `CC(C)c1ccc(NN2C(C(O)C3CCCCC3)C=CC3C(=O)N(c4ccccc4)C(=O)C32)cc1` (stereo unspecified), for which the z-score is -1.09.

On to `COc1ccc(C(=O)Nc2ccc(CN3C(=O)[C@]4(O[C@H](CC(=O)N(CCO)Cc5ccccc5)[C@@H]([Si](C)(C)c5ccc(OC)cc5)[C@@H]4C)c4ccccc43)cc2)cc1`, for which the z-score is -0.228.

As for `CCOC(=O)C=C1C[C@@H](c2cccc([N+](=O)[O-])c2)O[C@@H](c2cccc([N+](=O)[O-])c2)O1`, the z-score is -2.17.

Consider `CC[C@@H]1C=C(C(=O)O)[C@H](c2cccc(Cl)c2)N1S(=O)(=O)c1ccc(C)cc1`, for which the z-score was -1.53.

`C=CCOC(=O)[C@H]1[C@@H]2C(=O)O[C@@H](c3ccccc3)[C@@H](c3ccccc3)N2[C@@H](c2ccc(OCCOC(=O)[C@@H]3C[C@@H]4C(=O)N[C@@H](Cc5ccccc5)C(=O)N4[C@@H]3c3ccc(O)cc3)cc2)[C@]12C(=O)Nc1ccc(I)cc12`: the z-score was 1.3.

On to `COC(=O)C1=CC(c2ccc(CO)cc2)=CC(C2CC2)N(Cc2cc3c(cc2Br)OCO3)C=C1C(=O)OC` (stereo unspecified), for which the z-score was -2.56.

As to `O=C1O[C@H](c2ccccc2)[C@H](c2ccccc2)N2[C@H]1[C@@H](C(=O)O)[C@]1(C(=O)Nc3ccc(C#CC4(O)CCCCCC4)cc31)[C@H]2c1ccccc1OCCO`, the z-score is -0.283.

Turning to `CCCCCCc1nc(-c2ccc(OC)nc2)c(C)c2c1[Si](C(C)C)(C(C)C)OC2`, the z-score is 0.329.

Turning to `[N-]=[N+]=NCc1ccccc1[C@H]1OC(c2ccc(OCCCO)cc2)=N[C@@]1(Cc1ccccc1N=[N+]=[N-])C(=O)N1CCOCC1`, the z-score was -1.31.

For `C=CCOC(=O)[C@H]1[C@@H]2C(=O)O[C@@H](c3ccccc3)[C@@H](c3ccccc3)N2[C@@H](c2ccc(OCCOC(=O)[C@H]3C[C@H]4C(=O)NCC(=O)N4[C@H]3c3cccc(OCCO)c3)cc2)[C@]12C(=O)Nc1ccc(I)cc12`, the z-score is -0.18.

As to `COCCOC(=O)N1C(=O)[C@@]2(c3cc(C#CCNC(N)=O)ccc31)[C@H](C(N)=O)[C@H]1C(=O)O[C@H](c3ccccc3)[C@H](c3ccccc3)N1[C@@H]2c1ccc(O)cc1`, the z-score is -0.329.

As for `C=C1C(=O)C=C2CN(C(=O)c3ccccc3)[C@@](Cc3ccc(F)cc3)(C(=O)OC)[C@@H]12`, the z-score is 4.89.

Take `CC(C)(C)OC(=O)N1[C@@H](C=C(Br)Br)COC1(C)C`: the z-score is -1.42.

Turning to `O=C1C[C@@](C(=O)NCC(F)(F)F)(c2ccc([N+](=O)[O-])cc2)[C@@H](c2ccc(CO)cc2I)N1CC12CC3CC(CC(C3)C1)C2`, the z-score is -2.99.

For the compound `Cc1cccc([C@H]2C[C@H]3C(Br)=C[C@@]2(CO)C(=O)[C@]32CO2)c1`, the z-score is 1.46.

On to `COC(=O)C(CC#Cc1ccc2c(c1)[C@]1(C(=O)N2)[C@H](c2ccccc2OCCO)N2[C@H](c3ccccc3)[C@H](c3ccccc3)OC(=O)[C@H]2[C@@H]1C(=O)N1CCN(c2ncccn2)CC1)C(=O)OC`, for which the z-score was -1.46.

For the compound `O=C1NC(=O)C2C1C=CC(C(O)c1ccc(F)cc1)N2Nc1ccc(Cl)cc1Cl` (stereo unspecified), the z-score is -0.068.

`C=CCOC(=O)[C@@H]1[C@H]2C(=O)O[C@H](c3ccccc3)[C@H](c3ccccc3)N2[C@H](c2ccc(OCCOC(=O)[C@@H]3C[C@@H]4C(=O)N[C@@H](CC(C)C)C(=O)N4[C@@H]3c3ccc(O)cc3)cc2)[C@@]12C(=O)Nc1ccc(I)cc12`: the z-score is -0.277.

With `COC(=O)c1ccc(OC)c(/C=C\CC(OC(=O)c2ccncc2)c2ccccc2)c1` (stereo unspecified), the z-score was -1.97.

With `COC(=O)[C@@]1(Cc2ccc(F)cc2)[C@H]2c3cc(C(=O)N4CCCC4)n(CCSCCO)c3C[C@H]2CN1C(=O)c1ccccc1`, the z-score is -0.0476.

With `Cc1c(NC(=O)/C(C#N)=C/C=C/c2ccc([N+](=O)[O-])cc2)c(=O)n(-c2ccccc2)n1C`, the z-score was 3.34.

As to `COc1ccc([Si](C)(C)[C@H]2[C@H](CC(=O)N(CCO)Cc3ccccc3)O[C@@]3(C(=O)N(Cc4cccc(N5CCCCC5=O)c4)c4ccccc43)[C@@H]2C)cc1`, the z-score is -2.71.

In the case of `O=C1c2ccccc2[C@@]2(Cc3ccccc3N(CC(F)(F)F)C2=O)[C@H](c2ccc(CO)cc2)N1Cc1ccccc1`, the z-score is 0.605.

`CC(C)C[C@@H]1NC(=O)[C@@H]2C[C@H](C(=O)NCCCCCNC(=O)CS)[C@H](c3ccc(O)cc3)N2C1=O`: the z-score is 2.98.

As to `COc1ccc(C(O)C2C=CC3C(=O)N(C)C(=O)C3N2Nc2ccccc2)cc1` (stereo unspecified), the z-score was 1.71.

Regarding `Cc1ccc(S[C@]2(C(=O)NCCN3CCOCC3)CC(=O)N(C(C)C)[C@@H]2c2ccc(CO)cc2I)cc1`, the z-score was -0.977.

With `COc1ccc([Si](C)(C)[C@H]2[C@H](CC(=O)N(CCO)Cc3ccccc3)O[C@@]3(C(=O)N(Cc4ccc(N5C(=O)c6cccc7cccc5c67)cc4)c4ccccc43)[C@@H]2C)cc1`, the z-score is -3.26.

As for `COC(=O)[C@@]1(Cc2ccccc2)[C@H]2c3cc(C(=O)N(C)C)n(CCF)c3C[C@H]2CN1C(=O)c1ccccc1`, the z-score is 1.52.

As for `C=CCC(OC(C)=O)[C@@H]1[C@@H](N(Cc2ccc(-c3ccccc3)cc2)C(=O)Cc2ccc(OC)cc2)c2cc(OCCCO)ccc2N1C(=O)c1ccc2ccccc2c1` (stereo partly specified), the z-score is -0.808.

In the case of `C=C(C(=O)CC[C@@H](OC(=O)c1cccnc1)c1cccc(OCCO)c1)C(C)C`, the z-score is 1.2.

`CCCC=C(CCC)[C@@H](NC(=O)c1ccc(C(=O)OC)cc1)c1ccc(C(=O)OC)cc1`: the z-score is 1.24.

Consider `[N-]=[N+]=NCc1ccccc1C[C@]1(C(=O)N2CCCCC2)COC(c2ccc(OCCCO)cc2)=N1`, for which the z-score is -4.13.

In the case of `COC(=O)[C@@]1(Cc2ccc(F)cc2)[C@H]2c3cc(C(=O)N4CCCC4)n(Cc4ccc(OC(F)(F)F)cc4)c3C[C@H]2CN1C(=O)c1ccccc1`, the z-score was 1.45.

For the compound `Cc1ccc(S[C@]2(C(=O)NCc3ccccc3)CC(=O)N(Cc3ccccc3C(F)(F)F)[C@@H]2c2ccc(CO)cc2I)cc1`, the z-score was -0.701.

Regarding `COCCOC(=O)N1C(=O)[C@@]2(c3cc(C#CC4(O)CCCCCC4)ccc31)[C@H](C(N)=O)[C@H]1C(=O)O[C@H](c3ccccc3)[C@H](c3ccccc3)N1[C@@H]2c1ccc(OCCO)cc1`, the z-score was 1.1.

For `OCCCc1cc[n+](Cc2cc3c(cc2Br)OCO3)cc1`, the z-score was 0.584.
